Experimental findings from PubChem BioAssay are described below.

Molecules are shown by their SMILES. Where “and” joins values, the source holds several entries; their conditions need not be identical. Identical values can stand only once. Calls of active or inactive are those of the source.

Assay [1] is described as follows: E. coli DRC41 culture turbidity changes, primary screen, E. coli filamentation inducer project, strain DRC41, OD650, 48 h (AID 1152).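 Note: E. coli MC1000 strain DRC41 lacking acrAB efflux pump and sulA.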 The note with it: E. coli DRC41 (acrAB sulA), higher = more signal, called active from +8 up or from −8 down.
Assay [2] in a line: small-molecule binders of probe aLefty1, primary screen, biochemical, small-molecule microarray, 635/667 nm fluorescence (AID 1153).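 Note: score merges spot fluorescence with signal-to-noise ratio from the scanned slide images.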 The note with it: higher = more signal.
A short description of assay [3]: PSAC antagonists in infected red cells, primary screen, cell-based, P. falciparum Indochina, OD700, 1 h (AID 1154). As to conditions: P. falciparum Indochina infected RBC osmotic lysis, higher = more signal, called active from +8 up or from −8 down.
The nature of assay [4]: PSAC antagonists in infected red cells, primary screen, cell-based, P. falciparum Indochina, OD700, 2 h (AID 1155).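 Note: lysis reports solute entry through the parasite surface anion channel PSAC; channel blockers reduce lysis of infected cells.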 The note with it: P. falciparum Indochina infected erythrocytes, osmotic lysis OD700; higher = more signal, called active from +8 up or from −8 down.
Assay [5] is described as follows: osmotic lysis modulators in infected erythrocytes, primary screen, PSAC antagonist project, cell-based, P. falciparum Indochina, OD700, 3 h (AID 1156). As to conditions: higher = more signal, called active from +8 up or from −8 down.
Assay [6] in a line: PSAC antagonists in infected red cells, primary screen, cell-based, P. falciparum Indochina, OD700, 18 h (AID 1157). As to conditions: P. falciparum Indochina infected erythrocytes, osmotic lysis OD700, 18 h; higher = more signal, called active from +8 up or from −8 down.
Assay [7] in a line: modulators of S6 phosphorylation in cells, primary screen, cell-based, A549, cytoblot, luminescence, serum-stimulated (AID 1158).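 Note: serum-stimulated A549 lung adenocarcinoma cells; signal is phosphorylated S6 detected by cytoblot immunostaining with HRP secondary.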 As to conditions: A549 phospho-S6 cytoblot, 5 h, higher = more signal.
Assay [8] deals with NADPH oxidase 2 (Homo sapiens) (UniProt P04839). The experiment in a line: NOX2-dependent H2O2 signal modulators, primary screen, NOX inhibitor project, cell-based, HEK293-NOX2, PMA-stimulated, Amplex Red fluorescence (AID 1159). Note: test concentration not given here. The note with it: 45 min, higher = more signal, called active from +8 up or from −8 down.
Assay [9] has as its target NADPH oxidase 4 (Homo sapiens) (UniProt Q9NPH5). The assay can be described thus: NOX4-dependent H2O2 signal modulators, primary screen, NOX inhibitor project, cell-based, HEK293-NOX4, tetracycline-induced, Amplex Red fluorescence (AID 1160). The note with it: 45 min, higher = more signal, called active from +8 up or from −8 down.
The target of assay [10] is NADPH oxidase 5 (Homo sapiens) (UniProt Q96PH1). The assay can be described thus: NOX5-dependent H2O2 signal modulators, primary screen, NOX inhibitor project, cell-based, HEK293-NOX5, Amplex Red fluorescence (AID 1161). The note with it: HEK293-NOX5, ionomycin, 45 min, higher = more signal.
Chain of NADPH oxidase 5 (Homo sapiens) (Q96PH1 whole entry, looked up): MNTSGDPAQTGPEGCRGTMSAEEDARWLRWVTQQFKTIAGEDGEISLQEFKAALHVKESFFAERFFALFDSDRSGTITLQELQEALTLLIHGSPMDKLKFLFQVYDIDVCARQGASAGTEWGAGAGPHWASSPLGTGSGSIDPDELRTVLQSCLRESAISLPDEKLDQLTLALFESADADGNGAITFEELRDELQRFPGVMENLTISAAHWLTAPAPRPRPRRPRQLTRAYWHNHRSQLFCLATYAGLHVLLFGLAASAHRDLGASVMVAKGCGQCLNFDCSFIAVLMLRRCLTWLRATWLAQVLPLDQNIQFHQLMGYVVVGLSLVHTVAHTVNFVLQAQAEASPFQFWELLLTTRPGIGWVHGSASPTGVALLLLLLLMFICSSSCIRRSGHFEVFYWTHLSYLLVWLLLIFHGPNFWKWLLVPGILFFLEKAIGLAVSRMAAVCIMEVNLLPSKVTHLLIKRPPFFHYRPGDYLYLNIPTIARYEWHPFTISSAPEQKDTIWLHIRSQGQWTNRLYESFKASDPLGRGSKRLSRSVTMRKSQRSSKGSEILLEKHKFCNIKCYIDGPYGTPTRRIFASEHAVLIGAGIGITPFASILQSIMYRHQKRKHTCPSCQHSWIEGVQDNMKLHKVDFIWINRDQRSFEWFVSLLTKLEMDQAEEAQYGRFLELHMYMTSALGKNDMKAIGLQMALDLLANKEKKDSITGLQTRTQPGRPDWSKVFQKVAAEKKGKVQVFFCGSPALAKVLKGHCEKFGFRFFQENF

Chain of NADPH oxidase 2 (Homo sapiens) (P04839 whole entry, looked up): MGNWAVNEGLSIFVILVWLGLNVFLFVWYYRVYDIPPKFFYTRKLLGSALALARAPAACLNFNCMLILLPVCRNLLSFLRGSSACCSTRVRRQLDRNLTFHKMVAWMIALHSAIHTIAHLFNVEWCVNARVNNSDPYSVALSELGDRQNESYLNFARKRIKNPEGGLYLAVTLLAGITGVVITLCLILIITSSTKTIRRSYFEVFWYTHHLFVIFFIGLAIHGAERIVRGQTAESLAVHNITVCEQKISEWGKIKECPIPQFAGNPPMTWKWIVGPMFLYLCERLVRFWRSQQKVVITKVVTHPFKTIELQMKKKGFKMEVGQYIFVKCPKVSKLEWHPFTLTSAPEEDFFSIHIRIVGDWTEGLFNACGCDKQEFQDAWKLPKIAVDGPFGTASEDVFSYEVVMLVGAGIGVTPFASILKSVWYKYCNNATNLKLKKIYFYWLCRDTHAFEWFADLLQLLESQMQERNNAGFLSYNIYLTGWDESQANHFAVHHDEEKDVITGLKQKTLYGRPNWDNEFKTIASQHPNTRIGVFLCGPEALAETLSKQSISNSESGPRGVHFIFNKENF
Chain of NADPH oxidase 4 (Homo sapiens) (Q9NPH5 whole entry, looked up): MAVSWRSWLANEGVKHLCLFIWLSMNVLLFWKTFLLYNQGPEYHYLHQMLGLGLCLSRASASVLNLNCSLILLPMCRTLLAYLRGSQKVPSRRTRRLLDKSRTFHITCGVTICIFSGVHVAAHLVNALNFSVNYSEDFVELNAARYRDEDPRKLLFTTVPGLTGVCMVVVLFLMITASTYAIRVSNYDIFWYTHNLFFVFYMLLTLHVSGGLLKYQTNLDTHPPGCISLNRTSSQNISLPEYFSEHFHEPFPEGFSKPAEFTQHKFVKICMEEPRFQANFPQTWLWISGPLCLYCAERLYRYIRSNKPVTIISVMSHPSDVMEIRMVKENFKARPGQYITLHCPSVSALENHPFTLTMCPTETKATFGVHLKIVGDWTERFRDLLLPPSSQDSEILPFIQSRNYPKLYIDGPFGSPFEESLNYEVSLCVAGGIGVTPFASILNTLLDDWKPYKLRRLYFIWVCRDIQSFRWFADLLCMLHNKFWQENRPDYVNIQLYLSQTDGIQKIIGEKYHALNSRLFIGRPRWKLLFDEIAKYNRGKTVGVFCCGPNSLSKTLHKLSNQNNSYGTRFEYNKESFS

Take `CO[C@H]1COC(=O)CC=C[C@H](C)[C@H](OC)COC(=O)[C@@H](C)COC(=O)CC=C[C@@H]1C`: the z-score in assay [1] is 0.462 (inactive) and 0.63 (inactive); in assay [3], -0.267 (inactive) and 0.565 (inactive); in assay [4] it was -0.162 (inactive) and -0.455 (inactive); in [5], -0.146 (inactive) and 0.4 (inactive); in [6], -0.0153 (inactive) and 0.179 (inactive); in [7], -0.0498 and 0.833. Further, the z-score in [8] was 0.282 (inactive) and 1.16 (inactive); in assay [9], 0.201 (inactive) and 0.589 (inactive); in assay [10] it was -0.26 and 0.25. Further, the composite z-score in assay [2] is -0.294 and -0.193.
With `CC(C)C(=O)N[C@@H]1CCCN1C(=O)C=Cc1ccccc1`, the z-score is 0.214 (inactive) in [1]; -0.272 (inactive) in [3]; 0.274 (inactive) in [4]; -0.77 (inactive) in [5]; -0.241 (inactive) in assay [6]; -0.685 in assay [7]. Besides, the z-score in assay [8] was -0.457 (inactive); in assay [9], 0.53 (inactive); in assay [10] it was 0.434. Further, in [2], the composite z-score is -0.101.
As to `C=C[C@@H](OC)[C@H](O)c1ccc(OC)c(O)c1`, the z-score in [1] is 0.232 (inactive) and 1.81 (inactive); in [3] it was 0.61 (inactive) and -0.257 (inactive); in assay [4] it was 0.436 (inactive) and -1.63 (inactive); in [5], -0.28 (inactive) and -1.54 (inactive); in [6], 0.328 (inactive) and -2.34 (inactive); in assay [7] it was 0.138 and 0.185. Besides, the z-score is -2.35 (inactive) and -2.11 (inactive) in assay [8]; -0.998 (inactive) and -1.12 (inactive) in [9]; -1.51 and -0.778 in [10]. In [2], the composite z-score is 0.235 and -0.328.
Turning to `C[N+](C)(C)CCCCCCNC(=O)[C@H]1C[C@H]2C(=O)N[C@@H](CCCC[N+](C)(C)C)C(=O)N2[C@H]1c1ccc(O)cc1`, the z-score in assay [1] was 0.167 (inactive) and 0.234 (inactive); in assay [3], 0.453 (inactive) and 0.892 (inactive); in assay [4] it was -1.12 (inactive) and 0.591 (inactive); in [5], -1.11 (inactive) and -2.09 (inactive); in assay [6], -1.46 (inactive) and 0.0065 (inactive); in assay [7], 0.0304 and -0.109. For the same compound, the z-score is -1.5 (inactive) and 0.235 (inactive) in assay [8]; -0.479 (inactive) and 0.249 (inactive) in assay [9]; -3.22 and 0.0348 in [10]. In addition, the composite z-score in [2] was -0.0523 and -0.127.
On to `CCN1C(=O)[C@H]2[C@H]3[C@H](O)[C@H](O)CC(=NOC[C@@H](O)COCc4ccco4)[C@@H]3CC[C@H]2C1=O`, for which the z-score in [1] is -0.423 (inactive) and -0.268 (inactive); in [3], -0.0538 (inactive) and 1.03 (inactive); in assay [4], -0.0403 (inactive) and 0.0127 (inactive); in [5], -0.534 (inactive) and 1.78 (inactive); in [6], -0.21 (inactive) and 0.464 (inactive); in [7], 0.485 and 0.312. Moreover, the z-score in assay [8] was -0.535 (inactive) and 0.394 (inactive); in assay [9], -1.86 (inactive) and -0.599 (inactive); in [10], -0.844 and -0.174. Besides, in assay [2], the composite z-score was -0.0877 and -0.101.
In the case of `CC(C)OC(=O)C=C1C[C@@H](c2cccc(C(F)(F)F)c2)O[C@@H](c2cccc(C(F)(F)F)c2)O1`, the z-score in [1] was -0.599 (inactive) and -0.778 (inactive); in assay [3] it was 2.3 (inactive); in assay [4] it was 0.707 (inactive) and 1.02 (inactive); in assay [5] it was 0.192 (inactive) and -0.365 (inactive); in assay [6], 0.613 (inactive) and 0.561 (inactive); in assay [7] it was 0.156 and -0.463. The z-score was -0.112 (inactive) and 0.194 (inactive) in [8]; -1.2 (inactive) and -0.65 (inactive) in assay [9]; -1.3 and -0.324 in assay [10]. Further, the composite z-score in [2] is -0.0518 and -0.371.
With `CO[C@@H]1C=CCC(=O)N2CCC[C@H]2C(=O)OC[C@H](C)C(=O)OC[C@H]1C`, the z-score in assay [1] is 0.813 (inactive); in assay [3] it was -0.393 (inactive); in assay [4], -0.25 (inactive); in assay [5] it was -0.355 (inactive); in assay [6], 0.0084 (inactive); in [7], 0.0533. The z-score was -0.773 (inactive) in assay [8], 0.208 (inactive) in assay [9] and 0.221 in assay [10]. In assay [2], this compound displayed a composite z-score of -0.0536.
On to `C=CCN(C(=O)C1N(CCCCCCO)C(=O)C2C(C(=O)O)C3C=CC21O3)C(C)(C)C` (stereo not given), for which the z-score is -0.32 (inactive) and -0.471 (inactive) in assay [1]; 0.203 (inactive) and 0.288 (inactive) in [3]; 0.357 (inactive) and -0.387 (inactive) in assay [4]; -0.395 (inactive) and -0.274 (inactive) in assay [5]; -0.28 (inactive) and -0.404 (inactive) in [6]; 0.473 and -0.117 in assay [7]. For the same compound, the z-score in assay [8] was 0.93 (inactive) and 0.763 (inactive); in assay [9] it was -0.0347 (inactive) and 0.143 (inactive); in assay [10], 0.588 and 1.41. In addition, the composite z-score in assay [2] is -0.0573 and 0.0451.
Take `C=CCN(CCCC)C(=O)C1N(c2ccc(CCO)cc2)C(=O)C2C(C(=O)O)C3C=CC21O3` (stereo not given): the z-score in [1] is 0.516 (inactive) and 1.32 (inactive); in [3], -0.245 (inactive) and 0.903 (inactive); in [4] it was -0.186 (inactive) and -0.13 (inactive); in assay [5], -0.874 (inactive) and -0.244 (inactive); in [6] it was 0.113 (inactive) and -0.183 (inactive); in assay [7], 0.799 and -0.202. In addition, the z-score is -0.212 (inactive) and 1.49 (inactive) in [8]; 0.0383 (inactive) and -1.09 (inactive) in assay [9]; -0.437 and 0.534 in [10]. In [2], the composite z-score is -0.103 and 0.778.
